The other results are listed elsewhere or left out. Activity calls are given as the source filed them. Rule as the data show it, unless noted: active = inhibition above about 25%; inactive = the rest.
Tests used:
[1] = target: Nuclear receptor coactivator 3 (Homo sapiens) (UniProt Q9Y6Q9); test: SRC3 coactivator transcriptional activity inhibitors, confirmation, cell-based, luminescence, quadruplicate (AID 588792;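 active = mean inhibition over 43.08%, the solvent-only control mean plus 3 SD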;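 also: 0% = DMSO treated cells and 100% = gossypol at 36 µM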); settings: HEK293 GAL4-SRC3 luciferase reporter, at 3.6 µM, stronger effect = higher value
Chain of Nuclear receptor coactivator 3 (Homo sapiens) (Q9Y6Q9 whole entry, looked up, the tested form may be a part): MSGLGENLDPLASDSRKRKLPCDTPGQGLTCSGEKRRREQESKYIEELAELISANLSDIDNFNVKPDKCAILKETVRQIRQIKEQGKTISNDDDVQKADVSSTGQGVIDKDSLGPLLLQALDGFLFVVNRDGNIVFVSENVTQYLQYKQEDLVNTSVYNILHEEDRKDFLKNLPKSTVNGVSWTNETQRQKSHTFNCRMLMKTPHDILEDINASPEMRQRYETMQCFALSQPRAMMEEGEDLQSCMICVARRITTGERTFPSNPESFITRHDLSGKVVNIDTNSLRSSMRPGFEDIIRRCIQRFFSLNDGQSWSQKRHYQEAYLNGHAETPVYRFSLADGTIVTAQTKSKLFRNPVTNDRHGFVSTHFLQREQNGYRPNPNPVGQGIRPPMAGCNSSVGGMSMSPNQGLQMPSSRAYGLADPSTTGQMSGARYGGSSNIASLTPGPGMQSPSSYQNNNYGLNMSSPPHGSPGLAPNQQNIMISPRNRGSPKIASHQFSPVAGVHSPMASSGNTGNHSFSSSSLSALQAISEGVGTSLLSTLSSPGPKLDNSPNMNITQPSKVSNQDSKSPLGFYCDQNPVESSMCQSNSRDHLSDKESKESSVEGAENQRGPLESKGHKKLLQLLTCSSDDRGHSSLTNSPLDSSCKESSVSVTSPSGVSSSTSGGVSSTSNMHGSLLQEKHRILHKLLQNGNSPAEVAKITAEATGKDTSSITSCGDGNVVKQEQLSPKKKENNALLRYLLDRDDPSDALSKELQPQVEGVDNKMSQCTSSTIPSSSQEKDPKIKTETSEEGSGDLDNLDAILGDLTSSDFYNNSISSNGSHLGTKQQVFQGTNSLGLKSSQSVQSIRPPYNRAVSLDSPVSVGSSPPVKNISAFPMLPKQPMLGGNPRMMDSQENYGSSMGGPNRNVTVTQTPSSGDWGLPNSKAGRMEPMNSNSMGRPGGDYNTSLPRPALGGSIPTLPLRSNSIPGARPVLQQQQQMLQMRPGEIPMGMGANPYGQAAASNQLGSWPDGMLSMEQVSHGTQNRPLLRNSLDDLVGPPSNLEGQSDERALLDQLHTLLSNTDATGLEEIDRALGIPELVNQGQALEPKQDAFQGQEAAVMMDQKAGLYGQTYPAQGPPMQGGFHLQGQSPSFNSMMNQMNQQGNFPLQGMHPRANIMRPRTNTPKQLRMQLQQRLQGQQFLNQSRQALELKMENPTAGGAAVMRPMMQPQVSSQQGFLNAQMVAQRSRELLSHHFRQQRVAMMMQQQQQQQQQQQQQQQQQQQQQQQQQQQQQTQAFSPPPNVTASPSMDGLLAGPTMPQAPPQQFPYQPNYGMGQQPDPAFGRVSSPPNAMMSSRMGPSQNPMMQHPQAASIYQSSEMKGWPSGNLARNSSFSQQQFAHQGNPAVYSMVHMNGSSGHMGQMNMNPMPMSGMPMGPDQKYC

[2] = tested on: transactivating tegument protein VP16 (Human herpesvirus 1), Gal4-VP16 luciferase reporter; test: VP16 transactivation inhibitors, counter-screen for SRC3 inhibitor project, cell-based, luminescence, high throughput (AID 588794; in the data active = inhibition above about 30%); settings: mammalian cells, VP16-driven luciferase reporter luminescence; at 3.6 µM; stronger effect = higher value
[3] = target: Nuclear receptor coactivator 1 (Homo sapiens) (UniProt Q15788); test: SRC1 coactivator transcriptional activity inhibitors, confirmation, cell-based, luminescence, quadruplicate (AID 588820;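 active = mean inhibition above 46.68%, the untreated control wells mean plus 3 SD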;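 also: 0% = DMSO wells and 100% = gossypol 36 µM treated wells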); settings: HEK293 GAL4-SRC1 luciferase reporter, at 3.6 µM, stronger effect = higher value
Chain of Nuclear receptor coactivator 1 (Homo sapiens) (Q15788 whole entry, looked up, the tested form may be a part): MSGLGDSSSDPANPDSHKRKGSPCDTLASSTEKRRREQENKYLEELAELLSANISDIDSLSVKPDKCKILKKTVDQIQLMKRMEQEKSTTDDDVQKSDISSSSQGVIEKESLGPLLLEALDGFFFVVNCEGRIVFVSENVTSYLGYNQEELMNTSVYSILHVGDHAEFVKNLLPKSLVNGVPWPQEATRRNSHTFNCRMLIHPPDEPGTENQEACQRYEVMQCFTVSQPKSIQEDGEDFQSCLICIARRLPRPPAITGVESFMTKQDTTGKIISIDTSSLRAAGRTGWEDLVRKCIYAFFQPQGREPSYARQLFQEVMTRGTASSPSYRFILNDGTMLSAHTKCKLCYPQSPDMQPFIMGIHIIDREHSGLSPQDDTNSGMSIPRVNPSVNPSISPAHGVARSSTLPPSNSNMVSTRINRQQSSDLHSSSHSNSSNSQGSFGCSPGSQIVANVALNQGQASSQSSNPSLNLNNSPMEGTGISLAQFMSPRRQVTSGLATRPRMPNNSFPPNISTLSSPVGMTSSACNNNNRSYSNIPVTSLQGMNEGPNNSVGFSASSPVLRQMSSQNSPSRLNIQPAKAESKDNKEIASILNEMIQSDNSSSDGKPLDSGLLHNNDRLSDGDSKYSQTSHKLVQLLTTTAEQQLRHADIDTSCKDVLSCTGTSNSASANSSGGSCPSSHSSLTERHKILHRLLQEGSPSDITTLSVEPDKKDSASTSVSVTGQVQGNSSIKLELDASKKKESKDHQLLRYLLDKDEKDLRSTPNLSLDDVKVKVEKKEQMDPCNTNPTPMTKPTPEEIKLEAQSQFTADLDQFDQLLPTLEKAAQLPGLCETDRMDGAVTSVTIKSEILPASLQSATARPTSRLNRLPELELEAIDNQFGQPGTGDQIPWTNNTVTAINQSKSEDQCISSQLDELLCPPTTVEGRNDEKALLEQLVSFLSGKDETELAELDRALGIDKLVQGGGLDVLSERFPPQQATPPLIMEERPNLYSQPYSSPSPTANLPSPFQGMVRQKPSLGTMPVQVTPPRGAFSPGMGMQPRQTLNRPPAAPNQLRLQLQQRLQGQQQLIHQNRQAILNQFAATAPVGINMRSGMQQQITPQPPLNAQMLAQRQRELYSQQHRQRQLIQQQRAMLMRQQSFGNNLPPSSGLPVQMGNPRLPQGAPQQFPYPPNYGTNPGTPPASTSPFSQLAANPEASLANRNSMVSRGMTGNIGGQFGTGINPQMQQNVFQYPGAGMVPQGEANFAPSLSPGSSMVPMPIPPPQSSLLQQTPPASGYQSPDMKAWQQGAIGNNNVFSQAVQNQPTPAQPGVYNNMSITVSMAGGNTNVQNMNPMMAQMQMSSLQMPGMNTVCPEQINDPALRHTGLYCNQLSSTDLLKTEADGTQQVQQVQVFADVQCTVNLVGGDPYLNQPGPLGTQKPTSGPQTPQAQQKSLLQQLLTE

[4] = VP16 transactivation inhibitors, counter-screen for SRC1 inhibitor project, cell-based, luminescence, high throughput (AID 588824); settings: cell-based VP16 transactivation luciferase luminescence; at 3.6 µM; stronger effect = higher value
[5] = StAR promoter reporter inhibitors, counter-screen for LRH-1 inverse agonist project, cell-based, luminescence, high throughput (AID 651611; in the data active = inhibition above about 28%); settings: StAR promoter luciferase reporter counterscreen, at 3.6 µM, stronger effect = higher value
[6] = target: Nuclear receptor subfamily 5 group A member 2 (Homo sapiens) (UniProt O00482); test: LRH-1 (NR5A2) inverse agonists, retest, confirmation, cell-based, luminescence (AID 651613; in the data active = inhibition above about 42%;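 also: HEK293T cells co-transfected with LRH-1 and StAR promoter luciferase reporter; 0% = vehicle wells and 100% = parental cells lacking receptor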); settings: cell-based LRH-1 luciferase reporter, inverse agonism; at 3.6 µM; stronger effect = higher value
Chain of Nuclear receptor subfamily 5 group A member 2 (Homo sapiens) (O00482 whole entry, looked up): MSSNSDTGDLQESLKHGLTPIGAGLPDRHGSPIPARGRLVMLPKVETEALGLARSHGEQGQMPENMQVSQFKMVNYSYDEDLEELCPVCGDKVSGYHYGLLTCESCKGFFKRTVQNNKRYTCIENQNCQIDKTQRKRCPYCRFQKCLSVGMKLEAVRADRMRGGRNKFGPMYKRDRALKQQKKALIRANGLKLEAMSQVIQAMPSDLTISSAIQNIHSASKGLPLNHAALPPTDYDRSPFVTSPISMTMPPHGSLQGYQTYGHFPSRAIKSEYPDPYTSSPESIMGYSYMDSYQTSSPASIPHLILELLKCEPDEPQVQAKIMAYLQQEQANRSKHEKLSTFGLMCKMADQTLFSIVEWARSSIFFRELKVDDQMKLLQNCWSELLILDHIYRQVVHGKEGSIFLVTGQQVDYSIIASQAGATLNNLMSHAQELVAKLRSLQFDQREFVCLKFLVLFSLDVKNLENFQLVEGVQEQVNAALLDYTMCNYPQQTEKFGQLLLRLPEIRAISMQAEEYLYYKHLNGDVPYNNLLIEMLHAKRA

[7] = target: Steroidogenic factor 1 (Homo sapiens) (UniProt Q13285); test: SF1 (NR5A1) inverse agonists, counter-screen for LRH-1 inverse agonist project, cell-based, luminescence, high throughput (AID 651614; in the data active = inhibition above about 44%;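 also: cells cotransfected with StAR promoter reporter and SF1 expression vector; 0% = vehicle on cells with receptor and 100% = vehicle on cells lacking receptor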); settings: cell-based SF1 luciferase reporter, at 3.6 µM, stronger effect = higher value
Chain of Steroidogenic factor 1 (Homo sapiens) (Q13285 whole entry, looked up, the tested form may be a part): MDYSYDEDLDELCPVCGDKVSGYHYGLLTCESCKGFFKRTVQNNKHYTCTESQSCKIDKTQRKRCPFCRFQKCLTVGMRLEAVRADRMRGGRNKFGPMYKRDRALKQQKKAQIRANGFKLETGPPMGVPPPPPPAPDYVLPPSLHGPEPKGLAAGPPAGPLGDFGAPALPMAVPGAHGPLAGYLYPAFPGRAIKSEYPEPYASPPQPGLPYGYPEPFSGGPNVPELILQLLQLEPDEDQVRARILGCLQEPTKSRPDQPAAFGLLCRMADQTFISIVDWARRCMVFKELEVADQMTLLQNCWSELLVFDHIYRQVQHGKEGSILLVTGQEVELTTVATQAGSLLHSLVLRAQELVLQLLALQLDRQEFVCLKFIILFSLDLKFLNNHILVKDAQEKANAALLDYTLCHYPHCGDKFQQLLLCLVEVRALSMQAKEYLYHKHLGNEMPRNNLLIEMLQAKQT

[8] = VP16 transactivation reporter inhibitors, counter-screen for LRH-1 inverse agonist project, cell-based, luminescence, high throughput (AID 651615; in the data active = inhibition above about 33%); settings: Gal4-VP16 luciferase reporter cells, at 3.6 µM, stronger effect = higher value
[9] = target: Photoreceptor-specific nuclear receptor (Homo sapiens) (UniProt Q9Y5X4); test: NR2E3 agonist confirmation in cells, cell-based, luminescence, CHO-S two-hybrid (AID 624378;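 active = average inhibition above a cutoff equal to the mean inhibition of all tested compounds plus one SD, cut at about 70% in these data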;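 also: 0% = DMSO in NR2E3 cells and 100% = DMSO in cells lacking NR2E3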); settings: CHO-S mammalian two-hybrid NR2E3-NCOR, luciferase luminescence; at 3.98 µM; stronger effect = higher value
Chain of Photoreceptor-specific nuclear receptor (Homo sapiens) (Q9Y5X4 whole entry, looked up, the tested form may be a part): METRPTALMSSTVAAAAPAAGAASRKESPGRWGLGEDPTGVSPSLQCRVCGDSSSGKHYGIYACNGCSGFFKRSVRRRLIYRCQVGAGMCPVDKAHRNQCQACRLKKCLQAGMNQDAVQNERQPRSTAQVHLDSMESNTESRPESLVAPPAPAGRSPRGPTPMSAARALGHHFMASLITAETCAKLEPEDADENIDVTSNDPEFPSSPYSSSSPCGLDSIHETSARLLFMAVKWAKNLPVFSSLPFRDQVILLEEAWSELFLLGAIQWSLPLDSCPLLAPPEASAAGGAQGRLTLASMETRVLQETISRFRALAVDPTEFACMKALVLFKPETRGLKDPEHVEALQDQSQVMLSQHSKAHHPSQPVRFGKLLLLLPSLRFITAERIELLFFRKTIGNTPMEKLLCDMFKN

[10] = GAL4-VP16 reporter modulators, confirmation, counter-screen for NR2E3 agonist project, cell-based, luminescence, CHO-S, high throughput (AID 624379;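 active = mean inhibition above a cutoff equal to the average over all tested compounds plus one standard deviation, cut at about 70% in these data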;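 also: 0% = DMSO with VP16-transfected cells and 100% = DMSO with cells lacking VP16; higher means less reporter light so more repression of VP16 activity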); settings: CHO-S GAL4-VP16 luciferase reporter, at 3.98 µM, stronger effect = higher value
[11] = tested on: transactivating tegument protein VP16 (Human herpesvirus 1); test: VP16 transactivation reporter inhibitors, counter-screen for SRC2 inhibitor project, cell-based, luminescence, single concentration (AID 652007; in the data active = inhibition above about 36%); settings: cell-based VP16 transactivation luciferase reporter, at 8.9 µM, stronger effect = higher value
[12] = target: Nuclear receptor coactivator 2 (Homo sapiens) (UniProt Q15596); test: SRC2 coactivator transcriptional activity inhibitors, confirmation, cell-based, luminescence, HEK293, triplicate (AID 652008;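 active = mean inhibition above 46.5%, the solvent-only control mean plus 3 SD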;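 also: 0% = DMSO-treated cells and 100% = Gossypol at 36 µM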); settings: HEK293 GAL4-SRC2 luciferase reporter, at 8.9 µM, stronger effect = higher value
[13] = Gal4-VP16 luciferase reporter inhibitors, counter-screen for COUP-TFII antagonist project, cell-based, luminescence, HEK293 (AID 687007; in the data active = inhibition above about 13%); settings: at 8.5 µM, stronger effect = higher value
[14] = target: COUP transcription factor 2 (Homo sapiens) (UniProt P24468); test: NR2F2 transcriptional activity inhibitors, confirmation, cell-based, luciferase reporter, HEK293, triplicate (AID 687008;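 active = mean inhibition over three repeats above a set limit taken from the earlier primary screen, cut at about 38% in these data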;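 also: 100% = cells given the luciferase reporter alone without the COUP-TF2 vector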); settings: HEK293 NGFI-A luciferase reporter, luminescence; at 8.5 µM; stronger effect = higher value
Chain of COUP transcription factor 2 (Homo sapiens) (P24468 whole entry, looked up): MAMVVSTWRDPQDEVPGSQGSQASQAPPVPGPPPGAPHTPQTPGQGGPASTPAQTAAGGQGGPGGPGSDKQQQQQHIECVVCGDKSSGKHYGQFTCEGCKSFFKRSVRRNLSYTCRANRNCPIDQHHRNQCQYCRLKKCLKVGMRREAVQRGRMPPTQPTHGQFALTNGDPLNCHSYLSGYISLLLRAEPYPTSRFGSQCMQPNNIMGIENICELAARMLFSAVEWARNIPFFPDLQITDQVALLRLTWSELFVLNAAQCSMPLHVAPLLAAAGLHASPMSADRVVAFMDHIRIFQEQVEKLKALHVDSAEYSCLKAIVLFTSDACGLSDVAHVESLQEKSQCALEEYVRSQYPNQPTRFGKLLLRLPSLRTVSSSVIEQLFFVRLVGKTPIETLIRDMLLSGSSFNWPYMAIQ

Measured: inhibition

CC1Cc2ccccc2N1c1ncnc(N)c1[N+](=O)[O-] (stereo not given)
active: [1] 84.3% | [2] 68% | [3] 81.5% | [4] 65.6% | [5] 39.9% | [6] 63.6% | [7] 46.7% | [8] 82.4%

Cc1ccc2ccc3cccnc3c2n1
active: [5] 30.6% | [6] 50.2% | [7] 54.5% | [8] 37.3%
inactive: [1] -1.81% | [2] 18.9% | [3] 12% | [4] 24.6%

CC1(C)CC(N2CCCC2)=CC(=[N+]2CCCCCC2)C1
active: [2] 49.5% | [4] 52.1% | [6] 95% | [7] 61.3% | [8] 60.9%
inactive: [1] 23% | [3] -16.2% | [5] 0.24%

C=C1C(=O)c2sccc2C(c2ccc(OC)c(OC)c2)C1COC(C)=O (stereo not given)
inactive: [3] 6.09%
active: [1] 67.7% | [2] 59% | [4] 58.4% | [5] 69.8% | [6] 95.4% | [7] 92.8% | [8] 82.4%

CC(=O)N1CCCc2cc(S(=O)(=O)N3CCCC(C(=O)N4CCN(c5cccc(Cl)c5)CC4)C3)ccc21 (stereo not given)
inactive: [1] 26.4% | [3] 7.87% | [10] 70.2% | [11] 14.8% | [12] 26.6% | [13] 4.48%
active: [2] 31.5% | [4] 35.6% | [9] 93% | [14] 60.1%

O=C(Nc1cccnc1)c1ccc(C(=O)Nc2cccnc2)cc1
inactive: [1] 32.2% | [2] 19.1% | [3] 23.3% | [4] 20.4%

O=C(NCc1ccco1)c1cccc(NC(=O)c2ccccc2)c1
active: [2] 52.9% | [4] 53.1% | [5] 58.8% | [6] 65.6% | [7] 66% | [8] 69.5%
inactive: [1] 23.4% | [3] 33.7%

Cc1cc(/C=c2/sc3nc4ccccc4n3c2=O)c(C)n1-c1ccccn1
active: [1] 89.7% | [2] 87.8% | [3] 82.9% | [4] 81.6% | [5] 86.4% | [6] 84.2% | [7] 87.4% | [8] 78.8%

CN(C)c1ccc(C=c2c3ccccc3n3c2c2c([n+]3C)CCCC2)cc1
active: [1] 75.3% | [2] 81.7% | [3] 55.7% | [4] 81.8% | [5] 79% | [6] 110% | [7] 94.3% | [8] 94.7%

CCCCC(=O)NC(c1ccccc1)c1ccc2cccnc2c1O (stereo not given)
inactive: [3] 27.8%
active: [1] 53.3% | [2] 36.9% | [4] 29.2% | [5] 60.3% | [6] 69.5% | [7] 63.6% | [8] 73%

Cn1cc(/C=C/c2cc[n+](C)cc2)c2cc(Cl)ccc21
active: [2] 43.1% | [4] 38.8% | [5] 47.9% | [6] 81.2% | [7] 78.8% | [8] 73.9%
inactive: [1] 21.6% | [3] 21.5%

Cc1cc(C)nc(NC(=O)c2ccc(COc3ccccc3Cl)cc2)c1
active: [2] 45.3% | [4] 42.7% | [5] 38.9% | [6] 65.1% | [7] 67.1% | [8] 57.7%
inactive: [1] 36.6% | [3] 25.2%

Cc1nc(N)nc(N)c1/C=C/C(C)(C)c1ccc(Cl)cc1
active: [1] 70% | [2] 29.5% | [3] 62.2% | [4] 28.5% | [5] 78.5% | [6] 62.7% | [7] 56.5%
inactive: [8] 28.6%

CCN(CC)c1ccc2cc(NC(=O)CCC(=O)O)c(=O)oc2c1
active: [1] 68.4% | [2] 42.9% | [4] 39.2%
inactive: [3] 44.2%

NC(=S)NN=Cc1nccc2ccccc12
active: [1] 80% | [3] 58.1% | [5] 74.9% | [6] 89.8% | [7] 79%
inactive: [2] 26.7% | [4] 20.9% | [8] 20.6%

CCc1ccc(-n2cc(-c3ccc(F)cc3)[n+]3c2SCCC3)cc1
inactive: [1] 17.1% | [3] 19.1% | [5] 18.4%
active: [2] 32.1% | [4] 35.4% | [6] 67.7% | [7] 60.9% | [8] 48.4%

O=C1C(Nc2ccc(O)cc2)=C/C(=N/S(=O)(=O)c2cccs2)c2ccccc21
active: [1] 85.2% | [2] 72% | [4] 68% | [5] 79.7% | [6] 101% | [7] 87.6% | [8] 95.2%
inactive: [3] 29.5%

Reference: PubChem BioAssay
